The values below come from PubChem BioAssay AID1259397 (Fisher Drug Discovery Resource Center, 2018).

Several values for one entry are separate records, joined by “and”; a condition that tells them apart may be missing. Equal entries are not always repeated. Screen size: about 130,000 compounds; about 230 (0.18%) were called active.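 How the source made its calls: active means inhibition of cGAS enzyme activity at or above 60%; inactive means the rest.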 This excerpt belongs to a sample that is enriched for actives. The source holds several records for some structures; these can differ, active in one and inactive in another.

This assay deals with Cyclic GMP-AMP synthase (Mus musculus) (UniProt Q8C6L5). The assay is described as follows: inhibitors of Mus musculus cyclic GMP-AMP synthase, initial high-throughput assay, cell-free, RapidFire MS (AID 1259397).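 Further: enzyme stimulated by 45 bp dsDNA with ATP and GTP substrates; cGAMP share of summed cGAMP plus half ATP and half GTP signals.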 The conditions noted are these: recombinant mouse cGAS, cGAMP by RapidFire MS; at 12.5 µM; stronger effect = higher value.
Cyclic GMP-AMP synthase (Mus musculus), sequence (Q8C6L5 whole entry, looked up): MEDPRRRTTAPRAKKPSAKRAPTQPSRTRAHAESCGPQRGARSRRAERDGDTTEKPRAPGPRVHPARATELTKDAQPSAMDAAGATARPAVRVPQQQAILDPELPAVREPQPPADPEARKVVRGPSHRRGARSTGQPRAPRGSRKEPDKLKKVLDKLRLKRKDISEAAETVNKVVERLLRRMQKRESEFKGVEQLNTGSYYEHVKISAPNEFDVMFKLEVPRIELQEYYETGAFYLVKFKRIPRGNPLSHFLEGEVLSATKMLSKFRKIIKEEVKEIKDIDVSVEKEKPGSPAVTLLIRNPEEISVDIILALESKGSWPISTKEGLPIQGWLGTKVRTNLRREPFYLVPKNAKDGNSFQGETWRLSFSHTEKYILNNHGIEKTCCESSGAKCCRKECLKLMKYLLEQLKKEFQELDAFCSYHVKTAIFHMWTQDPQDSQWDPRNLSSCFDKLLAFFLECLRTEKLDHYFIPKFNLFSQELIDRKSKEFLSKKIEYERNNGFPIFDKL
With `CS(=O)(=O)Cc1nc(-c2cc3c(cc2F)NC(=O)CC3)cs1`, the inhibition (as a rule, the relative decrease from the control value, in per cent) was -12.8% (inactive).
Turning to `Cc1nc(-c2cccs2)sc1C(=O)OCc1cc(=O)n2c(C)csc2n1`, the inhibition was 17.2% (inactive).
With `O=C(O)CCCc1ccc(Br)s1` the figure was 92.3% (active); with `O=C(NC[C@H]1C[C@H]2C=C[C@H]1C21CC1)C1CCN(Cc2ccco2)CC1`, -6.29% (inactive).
Regarding `CC(=O)Nc1ccc(Cl)c(C(=O)NC(CCn2ccnc2)c2ccccc2)c1` (configuration not stated), the inhibition is -10.1% (inactive).
As for `O=C(O)CCCc1ccccc1`, the inhibition was 0.216% (inactive) and -7.46% (inactive) and -8.15% (inactive).
Turning to `CCC(=O)N1CCN(c2ccc(Cl)cc2NC(=O)c2cccs2)CC1`, the inhibition was -6.87% (inactive).
Turning to `Cc1cc(C)n(CC2CCN(C(=O)C3CCN(S(C)(=O)=O)CC3)CC2)n1`, the inhibition was -6.54% (inactive).
In the case of `CCC1CCC(N(CC(=O)NC(C)C(=O)N(C)C)C(C)c2ccc(F)cc2)CC1` (configuration not stated) it was -8.3% (inactive).
Regarding `Cc1cc(C)n(CCNC(=O)CN2CCN(c3ccc4c(c3)OCCO4)C2=O)n1`, the inhibition was -5.72% (inactive).
In the case of `Cc1cc(C)n(C(=O)C(C)n2cc([N+](=O)[O-])cn2)n1` (configuration not stated) it was -19.7% (inactive); in that of `CC(Nc1ncnc2sc3c(c12)CCCC3)c1ccccc1` (configuration not stated), -2.34% (inactive); in that of `COc1ccc2c(c1)CCc1cc(C(=O)NC(C)c3c(C)nn(C)c3C)sc1-2` (configuration not stated), 0.0306% (inactive).
On to `CN=c1scc(-c2ccc(Br)cc2)n1N=Cc1cc(OC)c(OC)c(OC)c1`, for which the inhibition was -11.7% (inactive).
In the case of `O=C(C=Cc1ccsc1)N1CCN(S(=O)(=O)c2cc(F)ccc2F)CC1`, the inhibition is -8.87% (inactive).
With `O=C1N(CCCc2ccccc2)CCCC12CCN(c1cnccn1)C2` (configuration not stated) the figure was -11% (inactive); with `CC(Nc1cccc(Br)c1)N1C(=O)CCC1=O` (configuration not stated), -5.36% (inactive).
As to `CCOc1ccc(Cl)cc1S(=O)(=O)N1CCN(CCO)CC1`, the inhibition is -1.81% (inactive).
Regarding `CC1(C(=O)NCc2ccc3c(c2)OCO3)CCN1CCc1ccccc1` (configuration not stated), the inhibition was -12.7% (inactive).
With `Cc1cc2nc3c(=O)[nH]c(=O)nc-3n(C[C@H](O)[C@H](O)[C@H](O)CO)c2cc1C`, the inhibition is 87.9% (active).
In the case of `COc1ccc(CCn2c(SCCO)nc3c2c(=O)n(C)c(=O)n3C)cc1`, the inhibition is -8.65% (inactive).
As for `CS(=O)(=O)c1ccc(CN2CCN3C(C(=O)N4CCOCC4)=COC3=NC2=O)cc1`, the inhibition is 62.5% (active).
As for `C=CCN(CC=C)C(=O)CSc1nc2scc(-c3ccc(F)cc3)c2c(=O)n1C`, the inhibition was 11.1% (inactive).
With `CC(C)CCN(CCC#N)Cc1ncc(Cl)n1C` the figure was -8.32% (inactive).
Regarding `CCCn1c(=O)c2c(nc3n2CCN3c2cc(C)ccc2C)n(C)c1=O`, the inhibition was -2.17% (inactive).
Turning to `OC(c1ccc(Cl)c(F)c1)c1ncc(-c2ccccc2Cl)[nH]1` (configuration not stated), the inhibition was -1.95% (inactive).
Regarding `C=Cc1c(C)c2[n-]c1=Cc1[n-]c(c(CC)c1C)C=c1[n-]c3c(c1C)C(O)=C(C(=O)O)C=3c1[n-]c(c(C)c1CCC(=O)O)C=2.[Cu]`, the inhibition is 97.2% (active) and -3.92% (inactive).
With `COc1ccc(CC(=O)OCc2cc(-c3ccc4c(c3)OCO4)on2)cc1OC` the figure was -7.02% (inactive); with `N#Cc1ccc(F)c(COC(=O)c2cncc(Br)c2)c1`, 6.6% (inactive); with `CCCNc1nc2c(C)cccn2c(=O)c1C=C1SC(=S)N(CC(C)C)C1=O`, -5.08% (inactive).
Turning to `Cc1ccc(C(=O)N2CCCC(C(=O)NC3C4CCc5ccccc5C43)C2)cc1` (configuration not stated), the inhibition is -4.85% (inactive).
In the case of `C=CCSc1nc2ccccc2n1CCO` it was -7.69% (inactive); in that of `N#Cc1ccc(C2=CSC3=NS(=O)(=O)CCN23)cc1`, -8.31% (inactive).
Consider `CCOc1ccc(CNC(=O)Cc2sc(=S)[nH]c2C)cc1F`, for which the inhibition is -6.57% (inactive).
On to `CC(C)(C)SCCNC(=O)CN(c1ccc(Cl)cc1Cl)S(=O)(=O)c1ccccc1`, for which the inhibition is -1.39% (inactive).
With `O=C(Nc1ccc(F)cc1)Nc1ccc(OC(F)F)cc1` the figure was -13.8% (inactive).
For the compound `CC(C)(C)n1ncc2c(=O)n(NC(=O)c3ccc(C(F)(F)F)cc3)cnc21`, the inhibition is -4.85% (inactive).
Regarding `CC(C)Cn1c(CN(Cc2ccccc2)CC2CC2)cnc1S(C)(=O)=O`, the inhibition was -12.5% (inactive).
`CCOCC(O)CN1CCN(C(=O)Cn2ccccc2=O)CC1` (configuration not stated): the inhibition is -5.1% (inactive).
In the case of `CCc1ccc(C(=O)NNC(=S)Nc2sc(CC)cc2C(=O)OC)s1` it was -2.22% (inactive).
With `Cc1noc(CNC(=O)C2CC(=O)N(CC(F)(F)F)C2)n1` (configuration not stated) the figure was 1.05% (inactive); with `O=S(=O)(c1ccc2c(c1)OCCCO2)N1CCCC(c2nc3ccccc3s2)C1` (configuration not stated), 10% (inactive); with `Fc1ccc(-c2[nH]ncc2CNCc2ccc(OC(F)(F)F)cc2)c(F)c1`, -8.38% (inactive).
As to `O=C(CCn1cnc2ccccc2c1=O)Nc1cc2c(cc1Br)OCCO2`, the inhibition was -1.61% (inactive).
As for `COc1cc2c(cc1CNC1CCN(Cc3ccccc3)C1)OC(C)C2` (configuration not stated), the inhibition was -13.3% (inactive).
With `CC(=O)OC(OC(C)=O)c1coc2c(F)cccc2c1=O`, the inhibition is 2.77% (inactive).
Turning to `Cc1cccc(NCCNC(=O)c2oc(Br)cc2C)n1`, the inhibition is -6.38% (inactive).
With `Cc1cnn(CC2CCN(C(=O)c3ccccc3C3CCNC3)CC2)c1` (configuration not stated), the inhibition is 3.82% (inactive).
With `Cc1cc(CN2CCN3C(=O)CNC(=O)C3C2)ccc1N1CCCC1` (configuration not stated) the figure was -4.4% (inactive); with `CC(C)Oc1ccc(-c2cncn2C)cc1`, -19.6% (inactive); with `Cc1noc(C)c1C(=O)N1CCC1(C)C(=O)NS(=O)(=O)c1ccc(C#N)cc1` (configuration not stated), -9.56% (inactive).
With `COc1cccc(N(CN2C(=O)c3ccccc3C2=O)C(C)=O)c1` the figure was 22.9% (inactive).
With `COc1cc(C=C2SC(=S)NC2=O)cc(Br)c1O` the figure was 12% (inactive); with `Cc1nc2ccc(C(=O)N3CCC4(CC3)Nc3ccccc3C(=O)N4CCO)cc2[nH]1`, -0.499% (inactive).
Take `CCn1ccnc1CN(C)C(=O)c1cc(COc2cccc3cnccc23)on1`: the inhibition was -1.51% (inactive) and -6.44% (inactive).
In the case of `O=C(CN1C(=O)NC2(CCCC2)C1=O)N1CCN(C(=O)c2cccs2)CC1` it was -1.67% (inactive); in that of `CCC1=NOC(C(=O)NCCn2c(C)cc(C)nc2=O)C1` (configuration not stated), 0.535% (inactive); in that of `CC(CC(=O)Nc1ccc(F)cc1)n1cncn1` (configuration not stated), -11% (inactive).
`CC1(C(=O)NS(=O)(=O)c2cccc(OC(F)F)c2)CCN1C(=O)COc1ccc(Cl)cc1` (configuration not stated): the inhibition is -4.55% (inactive).
In the case of `Oc1c(Cl)cc(Cl)c(Cl)c1Cc1c(O)c(Cl)cc(Cl)c1Cl`, the inhibition is 92.7% (active) and 36.7% (inactive).
In the case of `CSCc1ccc(C(=O)N2CCCC(C(=O)c3ccc4c(c3)OCO4)C2)o1` (configuration not stated) it was -4.82% (inactive); in that of `COc1ccc(C(=O)NC2CC2)cc1OC1CCN(C/C=C/c2ccccc2)CC1`, -2.34% (inactive).
